# Results: PubChem BioAssay (Tox21)
# Records with an inconclusive call do not appear. A call without a number means that no potency is given here. Active and inactive are the calls of the source. The call rests on the fitted dose curve.
# Biological target: Acetylcholinesterase (Homo sapiens) (UniProt P22303)
# Test: Acetylcholinesterase (AChE) small molecule antagonists: fluorescence cell-based qHTS assay (AID 1347398); further: nearly all actives have a fitted effect of over 50% in size
# Settings: SH-SY5Y cells; Potency: AChE activity; outcome: AChE activity; series mostly up to 115 µM
# Summary of the method: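 Homogeneous quantitative HTS format. SH-SY5Y cells seeded at 2,000 per well settle overnight at 37 C. Compound pretreatment runs 30 min (37 C, 5% CO2); substrate/probe mix then reacts 40 min at RT before reading 490/520 nm.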
# Acetylcholinesterase (Homo sapiens), sequence (P22303 whole entry, looked up): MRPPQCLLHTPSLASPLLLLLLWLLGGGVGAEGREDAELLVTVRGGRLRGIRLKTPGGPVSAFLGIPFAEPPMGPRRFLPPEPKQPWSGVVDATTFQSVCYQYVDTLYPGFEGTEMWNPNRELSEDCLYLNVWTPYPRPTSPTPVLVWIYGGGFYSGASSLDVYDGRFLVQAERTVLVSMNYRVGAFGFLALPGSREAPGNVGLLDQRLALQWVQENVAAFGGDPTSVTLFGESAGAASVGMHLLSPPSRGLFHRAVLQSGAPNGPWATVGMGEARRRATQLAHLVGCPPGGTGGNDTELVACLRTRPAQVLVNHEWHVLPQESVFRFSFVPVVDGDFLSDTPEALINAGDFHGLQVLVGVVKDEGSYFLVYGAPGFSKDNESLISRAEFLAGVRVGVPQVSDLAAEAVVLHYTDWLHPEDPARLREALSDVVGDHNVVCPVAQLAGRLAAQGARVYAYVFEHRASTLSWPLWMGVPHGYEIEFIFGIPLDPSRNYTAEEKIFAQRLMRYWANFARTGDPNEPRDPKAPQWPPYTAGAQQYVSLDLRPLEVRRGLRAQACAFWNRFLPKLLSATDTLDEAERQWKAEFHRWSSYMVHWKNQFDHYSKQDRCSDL
row,Compound,Potency
1,COCCCC/C(=N\OCCN)c1ccc(C(F)(F)F)cc1,inactive
2,CC(C)(C)C(=O)/C=C/c1ccc(Cl)cc1,inactive
3,CCCCOCCOC(=O)COc1ccc(Cl)cc1Cl,inactive
4,COC(=O)c1cc(C(=O)OC)cc(S(=O)(=O)O)c1,inactive
5,NC(=O)c1ccccc1C(N)=O,inactive
6,CCOC(=O)c1ccc(O)c(O)c1,inactive
7,Nc1cccc2c(=O)[nH][nH]c(=O)c12,inactive
8,COc1c2occc2c(OC)c2c(=O)cc(C)oc12,inactive
9,O=C(/C=C/c1ccc(O)c(O)c1)O[C@@H]1C[C@@](OC(=O)/C=C/c2ccc(O)c(O)c2)(C(=O)O)C[C@@H](O)[C@@H]1O,inactive
10,Cn1cnc2ncnc(N)c21,inactive
11,CCOCCOCCOC(C)=O,inactive
12,COC(=O)NCCC[Si](OC)(OC)OC,inactive
13,CC(C)CCOCc1ccccc1,inactive
14,O=C1CCCC(=O)C1,inactive
15,CC(=O)c1cccc([N+](=O)[O-])c1,inactive
16,COCc1nnc(-c2ccc[n+]([O-])c2)n1-c1c(Cl)c(Cl)cc2[nH]c(=O)c(=O)[nH]c12,inactive
17,Cc1cc(S(=O)(=O)O)ccc1N=Nc1c(O)ccc2ccccc12,inactive
18,CC(=O)c1ccc2c(c1)[C@H](NC(=O)c1ccc(F)cc1)[C@@H](O)C(C)(C)O2,inactive
19,O=C(Nc1ccc([N+](=O)[O-])cc1)Nc1ccc([N+](=O)[O-])cc1,inactive
20,O=C1OC(=O)c2cc(Oc3ccc4c(c3)C(=O)OC4=O)ccc21,inactive

row,Compound,Potency
1,Cc1cnc(C)c(C)n1,inactive
2,CCCCCCNC(=O)n1cc(F)c(=O)[nH]c1=O,inactive
3,CC(C)OC(=O)C(C)N(C(=O)c1ccccc1)c1ccc(F)c(Cl)c1 (stereo not drawn),inactive
4,CCCSS/C(CCO)=C(\C)N(C=O)Cc1cnc(C)nc1N,inactive
5,C[C@@H](O)[C@H]1C(=O)N2C(C(=O)O)=C([C@H]3CCCO3)S[C@H]12,inactive
6,Cc1cccc2nccnc12,inactive
7,CC(=O)OCCc1ccccc1,inactive
8,SCCSCCS,inactive
9,O=C(/C=C/c1ccc(O)c(O)c1)O[C@@H]1C[C@](O)(C(=O)O)C[C@@H](O)[C@H]1O,inactive
10,CCCCCCCCC1CCC(=O)O1 (stereo not drawn),inactive
11,O=CN1CCCCC1,inactive
12,CCCCOC(=O)CCCCC(=O)OCCCC,inactive
13,COc1ccc(/C=C/C(=O)c2ccc(OC)cc2OC)cc1,inactive
14,O=C(O)c1cc(-c2ccc(F)cc2F)ccc1O,inactive
15,Cc1nc2ccccc2n1Cc1ccc(Cl)cc1,inactive
16,Cc1cccc(Cl)c1,inactive
17,O=C(N[C@@H](c1ccccc1)[C@@H]1CCCCN1)c1cccc(C(F)(F)F)c1Cl,inactive
18,Cn1c(=O)c2c(ncn2CC(O)CO)n(C)c1=O (stereo not drawn),inactive
19,Cc1ccc(C(N)=O)cc1N,inactive

# Biological target: Acetylcholinesterase (Homo sapiens) (UniProt P22303)
# Test: Acetylcholinesterase (AChE) small molecule antagonists: enzyme-based qHTS assay with human liver microsomes (AID 1347399); further: nearly all actives have a fitted effect of over 60% in size
# Settings: Potency: qHTS inhibition; outcome: qHTS inhibition; series mostly up to 115 µM
# Summary of the method: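 Recombinant human AChE (50 mU/mL in the enzyme mix) and human liver microsomes (0.25 mg/mL final) were preincubated with compound and NADPH (0.25 mg/mL final) for 30 min at 37 C. Acetylthiocholine/DTNB was then added; thiocholine was read colorimetrically after 10 min at room temperature.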
row,Compound,Potency
1,COCCCC/C(=N\OCCN)c1ccc(C(F)(F)F)cc1,inactive
2,CC(C)(C)C(=O)/C=C/c1ccc(Cl)cc1,inactive
3,CCCCOCCOC(=O)COc1ccc(Cl)cc1Cl,inactive
4,COC(=O)c1cc(C(=O)OC)cc(S(=O)(=O)O)c1,inactive
5,NC(=O)c1ccccc1C(N)=O,inactive
6,CCOC(=O)c1ccc(O)c(O)c1,inactive
7,Nc1cccc2c(=O)[nH][nH]c(=O)c12,inactive
8,COc1c2occc2c(OC)c2c(=O)cc(C)oc12,inactive
9,O=C(/C=C/c1ccc(O)c(O)c1)O[C@@H]1C[C@@](OC(=O)/C=C/c2ccc(O)c(O)c2)(C(=O)O)C[C@@H](O)[C@@H]1O,inactive
10,Cn1cnc2ncnc(N)c21,inactive
11,CCOCCOCCOC(C)=O,inactive
12,COC(=O)NCCC[Si](OC)(OC)OC,inactive
13,CC(C)CCOCc1ccccc1,inactive
14,O=C1CCCC(=O)C1,inactive
15,CC(=O)c1cccc([N+](=O)[O-])c1,inactive
16,COCc1nnc(-c2ccc[n+]([O-])c2)n1-c1c(Cl)c(Cl)cc2[nH]c(=O)c(=O)[nH]c12,inactive
17,Cc1cc(S(=O)(=O)O)ccc1N=Nc1c(O)ccc2ccccc12,inactive
18,CC(=O)c1ccc2c(c1)[C@H](NC(=O)c1ccc(F)cc1)[C@@H](O)C(C)(C)O2,inactive
19,O=C(Nc1ccc([N+](=O)[O-])cc1)Nc1ccc([N+](=O)[O-])cc1,inactive
20,O=C1OC(=O)c2cc(Oc3ccc4c(c3)C(=O)OC4=O)ccc21,inactive

row,Compound,Potency
1,Cc1cnc(C)c(C)n1,inactive
2,CCCCCCNC(=O)n1cc(F)c(=O)[nH]c1=O,inactive
3,CC(C)OC(=O)C(C)N(C(=O)c1ccccc1)c1ccc(F)c(Cl)c1 (stereo not drawn),inactive
4,CCCSS/C(CCO)=C(\C)N(C=O)Cc1cnc(C)nc1N,inactive
5,C[C@@H](O)[C@H]1C(=O)N2C(C(=O)O)=C([C@H]3CCCO3)S[C@H]12,inactive
6,Cc1cccc2nccnc12,inactive
7,CC(=O)OCCc1ccccc1,inactive
8,SCCSCCS,inactive
9,O=C(/C=C/c1ccc(O)c(O)c1)O[C@@H]1C[C@](O)(C(=O)O)C[C@@H](O)[C@H]1O,inactive
10,CCCCCCCCC1CCC(=O)O1 (stereo not drawn),inactive
11,O=CN1CCCCC1,inactive
12,CCCCOC(=O)CCCCC(=O)OCCCC,inactive
13,COc1ccc(/C=C/C(=O)c2ccc(OC)cc2OC)cc1,inactive
14,O=C(O)c1cc(-c2ccc(F)cc2F)ccc1O,inactive
15,Cc1nc2ccccc2n1Cc1ccc(Cl)cc1,inactive
16,Cc1cccc(Cl)c1,inactive
17,O=C(N[C@@H](c1ccccc1)[C@@H]1CCCCN1)c1cccc(C(F)(F)F)c1Cl,inactive
18,Cn1c(=O)c2c(ncn2CC(O)CO)n(C)c1=O (stereo not drawn),inactive
19,Cc1ccc(C(N)=O)cc1N,inactive
